In the library only some 1.2% were active in any assay of this set; here they are far more common.
AGP1-GFP MLPCN: alters AGP1-GFP fluorescence in TOR pathway yeast screen; 320,000 compounds, 0.02% hits; AID 2066; S. cerevisiae AGP1-GFP multiplex flow cytometry, 3 h; GFP as percent of DMSO wells; GFP response vs DMSO, % at 10 µM;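 active means GFP response relative to DMSO above a set limit, near screen average plus 3 SD, cut at about 150% in these data; inconclusive means fewer than 70 cells counted for the yeast strain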;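 further: median GFP channel fluorescence of the gated AGP1 strain per well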
CIT2 TOR yeast: alters CIT2-GFP fluorescence in TOR pathway yeast screen | S. cerevisiae CIT2-GFP strain, flow cytometry, 3 h; 100 means same as DMSO wells | GFP response vs DMSO, % at 10 µM | 320,000 compounds, 0.065% hits | AID 2029;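 active means GFP response relative to DMSO above a set limit, near the screen mean plus 3 SD, cut at about 150% in these data; inconclusive means Fewer than 70 cells measured for a yeast strain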;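 further: ratio of well median GFP fluorescence to mean of DMSO wells on the plate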
DSG3 Ab inh: blocks pemphigus antibody binding to human desmoglein-3; 310,000 compounds, 0.48% hits; DSG3-coupled beads, scFv-anti-DSG3-GFP binding, flow cytometry; stronger effect = lower value; P32926; binding (percent of control), % at 10 µM; AID 588358;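 active means binding more than 3 SD below its plate's average and above zero; inconclusive means below that plate limit but binding exactly zero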
LAP4 TOR yeast: yeast TOR pathway LAP4-GFP modulation. S. cerevisiae LAP4-GFP multiplex, flow cytometry GFP, 3 h; median GFP as percent of DMSO wells. GFP response vs DMSO, % at 10 µM. 320,000 compounds, 0.34% hits. AID 2023;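 active means GFP response vs DMSO above a set limit, about the screen mean plus 3 SD, cut at about 150% in these data; inconclusive means under 70 cell events counted for the yeast strain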
RPL19A-GFP yeast: alters RPL19A-GFP fluorescence in TOR pathway yeast screen. percent response vs DMSO, % at 10 µM. 330,000 compounds, 0.3% hits. S. cerevisiae RPL19A-GFP strain, flow cytometry, 3 h; stronger effect = lower value. AID 2025;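 active means percent response vs DMSO below 50%; inconclusive means fewer than 70 events counted for the yeast strain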;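 further: median channel GFP fluorescence of the barcoded RPL19A-GFP strain; ratio of sample median GFP to plate DMSO average so 100% = DMSO; lower means less RPL19A-GFP as with rapamycin TOR inhibition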
MEP2 TOR yeast: modulators of TOR pathway MEP2-GFP in S. cerevisiae. AID 2016. GFP response vs DMSO, % at 10 µM. S. cerevisiae MEP2-GFP strain, flow cytometry GFP, 3 h; 100% = DMSO control level. 330,000 compounds, 0.51% hits;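 active means GFP response versus DMSO above a set limit, roughly screen mean plus 3 SD, cut at about 180% in these data; inconclusive means fewer than 70 cells counted for a yeast strain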;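 further: median GFP fluorescence of the barcode-gated MEP2-GFP cells per well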
Numbers without * were called inactive; u = inconclusive; x = no result given; + = active, no number; [ ] = dose if it differs, or a comment.

SMILES	AGP1-GFP MLPCN	CIT2 TOR yeast	DSG3 Ab inh	LAP4 TOR yeast	RPL19A-GFP yeast	MEP2 TOR yeast
CN(CCO)S(=O)(=O)c1ccc2c(c1)C(=NNC(N)=O)c1cc(S(=O)(=O)N(C)CCO)ccc1-2	107	96	-5.9*	103	100	103
N#Cc1ccccc1NC(=O)Nc1cccs1	101	103	108	109	93	106
CCC(=O)N1CCc2cc(S(=O)(=O)N(C)c3ccc(OC)cc3OC)ccc21	97	103	103	88	104	105
O=C(Cc1cccc2ccccc12)Nc1ccccc1	u	u	100	57	46*[may fluoresce violet]	235*[may fluoresce violet]
O=C(COc1ccccc1)N(Cc1cccc(F)c1)C1CCS(=O)(=O)C1 (configuration not stated)	16	u	126	86	44*[may fluoresce violet]	139
O=C(CS(=O)(=O)c1ccccc1)Nc1ccc(Br)cn1	99	97	59*	101	101	103
O=C(CN1C(=O)c2ccc([N+](=O)[O-])cc2C1=O)NCC1CCCO1 (configuration not stated)	111	104	101	101	103	96
COc1ccc(/C=C(/NC(=O)c2ccco2)C(=O)NCc2ccco2)cc1	x	x	97	x	x	x
CCCCC1=CC2=CC(=O)C(C)(OC(=O)CC)C(=O)C2=CO1 (configuration not stated)	u	u	95	52	35*[may fluoresce violet]	260*[may fluoresce violet]
CCCC(=O)c1ccc(O)cc1O	x	x	94	x	x	x
CCOc1ccc(NC(=O)c2ccc3c(c2)S(=O)(=O)N=C2CCCCCN23)cc1	x	x	78*	x	x	x
COc1ccc(OC)c(NC(=O)c2cccc3c2C(=O)N(C2CCCCC2)C3)c1	17	111	102	87	29*	161
COc1ccc(-c2nn(-c3ccccc3)cc2C(=O)NC(=S)NNC(=O)c2ccncc2)cc1	101	107	106	150*	103	113
CCCN(CC(=O)Nc1ccccc1C)C(=O)/C=C/c1cccs1	99	98	110	92	101	75
COc1ccc(C(=O)Nc2ccc(NC(=O)c3cnccn3)cn2)cc1	94	x	72*	99	97	105
CCOc1ccc(S(=O)(=O)NC(Cc2cnc[nH]2)C(=O)O)cc1 (configuration not stated)	107	109	8.8*	106	107	102
Cc1cc(C(=O)Nc2ccc(CC(=O)O)cc2)c(C)o1	107	108	x	109	110	105
O=C1NCCC/C1=N/Nc1cc(F)ccc1F	99	98	107	121	101	100
COc1ccc(C(=O)Nc2ccc3c(c2)C(=O)c2ccccc2C3=O)cc1OC	98	102	72*	101	100	96
Oc1ccccc1C(Nc1nccs1)c1ccc2cccnc2c1O (configuration not stated)	90	94	70*	94	97	95
CCc1cc(/C(Cc2csc(C)n2)=N/O)c(O)cc1O	x	u	104	91	44*[may fluoresce violet]	209*[may fluoresce violet]
O=C(Nc1cccc(F)c1)Nc1ccnn1C1CCN(C(=O)CCN2CCCO2)CC1	97	113	0.6*	82	105	102
CCCn1c(=S)[nH]c2cc(C(=O)N3CCN(c4ccc(F)cc4)CC3)ccc2c1=O	x	x	95	x	x	x
Cc1c(C(=O)Nc2c(F)cc(F)cc2Br)sc2ncn(CC(=O)N3CCCC3)c(=O)c12	94	98	99	98	97	108
O=C(Nc1ccccc1)OCCOc1ccccc1Br	90	95	69*	99	100	108
SMILES	AGP1-GFP MLPCN	CIT2 TOR yeast	DSG3 Ab inh	LAP4 TOR yeast	RPL19A-GFP yeast	MEP2 TOR yeast
NS(=O)(=O)c1ccc(N/C=C\C(=O)c2ccc(F)cc2)cc1	104	99	71	113	103	104
O=C(NNC(=S)Nc1ccccc1Cl)c1ccccc1Br	87	74	97	76	102	96
CCC(CC)NC(=O)Cc1ccc(F)cc1	251*[may fluoresce green]	+[may fluoresce green]	106	921*[may fluoresce green]	267	+[may fluoresce green]
Nc1nc(-c2ccccc2)c(C(=O)Nc2ccccc2)s1	u	u	104	133	16*[may fluoresce violet]	u
CCOc1cc(/C=C/c2cc(C(=O)O)c3ccccc3n2)ccc1O	101	101	98	92	104	113
Cc1cc(C)c(NC(=O)CNC(=O)CSc2nnc(N)s2)c(C)c1	103	104	97	104	103	108
CCc1ccc(OCC(=O)Nc2ccc(N3CCN(C(=O)c4ccccc4)CC3)cc2)cc1	95	100	95*	86	99	98
O=C(CCNc1ccc(F)c(Cl)c1)c1ccco1	93	92	112	115	97	102
COc1cc2ccccc2cc1-c1nnc(COc2ccccc2)o1	94	95	90*	104	97	99
O=C(c1ccc(F)cc1)N1CCN(C(=O)c2ccc([N+](=O)[O-])cc2)CC1	106	101	106	102	95	100
COc1cccc(NC(=O)CCCCCn2nnc3ccccc3c2=O)c1	113	126	100	112	100	117
N#Cc1ccc(OCC(=O)OCC(=O)N2CCc3ccccc32)cc1	x	x	101	x	x	x
Cc1cccc(C)c1NC(=O)C1CCCN(CCCc2ccccc2)C1 (configuration not stated)	x	x	109	x	x	x
c1ccc(-c2ccccc2OCCCN2CCCC2)cc1	91	94	72*	85	98	78
CCn1c(SCC(=O)N2CCCC2)nnc1-c1ccco1	94	94	96	88	94	98
C#CCOCC1CN(c2ccccc2)C(=O)O1 (configuration not stated)	x	x	99	x	x	x
Cc1cccc(C)c1NC(=O)C1(N(Cc2ccco2)C(=O)c2ccccn2)CCCC1	x	u	99	106	60	277*[may fluoresce violet]
Cc1cccc(C(=O)NNC(=O)c2cc3cc4ccccc4nc3s2)c1	102	102	x	118	103	140
CN1CCN(C(c2ccc(C(F)(F)F)cc2)c2cc(Cl)c3cccnc3c2O)CC1 (configuration not stated)	u	u	x	202*[may fluoresce violet]	57	162
O=C(Cn1cnc2ccccc2c1=O)Nc1nc2ccccc2s1	97	90	65*	95	101	98
CC(C)=CCc1c(O)c(CC=C(C)C)c2c(c1O)-c1cc(O)c(O)cc1CC2	98	89	x	106	91	111
COc1c(F)c(F)c(C(=O)Nc2ccc(N3CCN(Cc4ccccc4)CC3)cc2)c(F)c1F	104	98	99	98	98	106
CC1(C)CN(c2ccsc2C(=O)O)C1=O	114	95	56*	104	102	104
